Assay results published in the supplement of paper PMC10849652.
About 8,800 targets were measured; listed, in parts, are those with a hit and a random draw of the rest. About 0.5% of all pairs of compound and target were hits. Values without a mark were called inactive.

Key:
Test in all cases: log2 fold change, soluble protein after heating vs DMSO (PISA); higher = thermal stabilisation; K562 lysate, 10 uM; active = over 0.2 and 3.5 SD of the protein, either way, in both replicates (recomputed)
vemurafenib = compound: CCCS(=O)(=O)Nc1ccc(F)c(C(=O)c2c[nH]c3ncc(-c4ccc(Cl)cc4)cc23)c1F [vemurafenib]
How it was run: (§1)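 Following dounce homogenisation of K562 pellets in PBS pH 7.4 with 1 mM MgCl2, crude extract at 1 mg/mL protein was incubated for 30 min with 10 μM compound. Aliquots were then heated for 3 min over 48°C-58°C and pooled, NP-40 was added to 0.5% at 4°C, and soluble protein was recovered as the supernatant at 21,000xg for 90 min. Channel-sum-equalised TMTpro 16plex LC-MS/MS quantified this protein. Each value, from duplicates, is a log-two fold change in thermal stability relative to solvent controls.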

[1] = compound: CCCS(=O)(=O)Nc1ccc(F)c(C(=O)c2c[nH]c3ncc(Cl)cc23)c1F
How it was run: as §1

barasertib = compound: CCN(CCCOc1ccc2c(Nc3cc(CC(=O)Nc4cccc(F)c4)[nH]n3)ncnc2c1)CCOP(=O)(O)O [barasertib]
How it was run: as §1

[2] = compound: CC[C@@H]1C(=O)N(C)c2cnc(Nc3ccc(C(=O)NC4CCN(C)CC4)cc3OC)nc2N1C1CCCC1
How it was run: as §1

volasertib = compound: CC[C@@H]1C(=O)N(C)c2cnc(Nc3ccc(C(=O)N[C@H]4CC[C@H](N5CCN(CC6CC6)CC5)CC4)cc3OC)nc2N1C(C)C [volasertib]
How it was run: as §1

[3] = compound: CCn1c(C(=O)N(C2CC2)C2CC2)cc2c3c(ncn3C)c(Nc3cc(C)n(C)n3)nc21
How it was run: as §1

[4] = compound: CCn1cc(-c2ccnc3[nH]c(-c4cccc(CN(C)C)c4)cc23)c(-c2ccc(NC(=O)N(C)C)cc2)n1
How it was run: as §1

[5] = compound: CN1CCC(CNc2ccc3ncc(-c4cccc(OC(F)(F)F)c4)n3n2)CC1
How it was run: as §1

saracatinib = compound: CN1CCN(CCOc2cc(OC3CCOCC3)c3c(Nc4c(Cl)ccc5c4OCO5)ncnc3c2)CC1 [saracatinib]
How it was run: as §1

sotrastaurin = compound: CN1CCN(c2nc(C3=C(c4c[nH]c5ccccc45)C(=O)NC3=O)c3ccccc3n2)CC1 [sotrastaurin]
How it was run: as §1

Sequence of UniProt Q14527 (Q14527 whole entry, looked up): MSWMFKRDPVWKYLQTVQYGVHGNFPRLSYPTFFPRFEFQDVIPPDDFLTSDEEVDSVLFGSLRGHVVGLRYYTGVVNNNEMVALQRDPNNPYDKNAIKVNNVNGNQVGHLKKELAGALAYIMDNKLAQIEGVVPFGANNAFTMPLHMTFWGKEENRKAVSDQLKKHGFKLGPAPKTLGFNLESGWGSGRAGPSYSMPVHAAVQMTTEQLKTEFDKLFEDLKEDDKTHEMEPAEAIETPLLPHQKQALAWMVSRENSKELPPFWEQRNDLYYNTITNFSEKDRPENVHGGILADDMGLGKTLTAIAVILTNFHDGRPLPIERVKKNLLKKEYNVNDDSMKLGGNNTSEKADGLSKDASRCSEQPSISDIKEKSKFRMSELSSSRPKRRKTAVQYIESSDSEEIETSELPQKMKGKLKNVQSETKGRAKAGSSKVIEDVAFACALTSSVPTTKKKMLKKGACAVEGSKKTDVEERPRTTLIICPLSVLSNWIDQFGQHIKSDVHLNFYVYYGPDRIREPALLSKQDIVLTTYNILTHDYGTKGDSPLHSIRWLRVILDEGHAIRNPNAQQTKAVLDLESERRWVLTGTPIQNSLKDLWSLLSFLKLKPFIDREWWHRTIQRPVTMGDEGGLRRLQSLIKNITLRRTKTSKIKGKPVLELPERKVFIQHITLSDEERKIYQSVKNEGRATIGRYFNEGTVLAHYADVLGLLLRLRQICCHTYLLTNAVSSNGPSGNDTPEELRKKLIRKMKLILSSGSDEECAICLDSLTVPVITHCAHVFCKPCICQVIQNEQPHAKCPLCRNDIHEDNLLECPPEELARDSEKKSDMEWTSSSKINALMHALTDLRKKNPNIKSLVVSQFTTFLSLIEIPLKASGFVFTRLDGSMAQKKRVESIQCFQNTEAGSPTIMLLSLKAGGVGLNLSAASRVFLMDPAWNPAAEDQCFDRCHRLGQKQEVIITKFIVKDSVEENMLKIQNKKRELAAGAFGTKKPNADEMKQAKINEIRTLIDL
Sequence of UniProt P04792 (P04792 whole entry, looked up): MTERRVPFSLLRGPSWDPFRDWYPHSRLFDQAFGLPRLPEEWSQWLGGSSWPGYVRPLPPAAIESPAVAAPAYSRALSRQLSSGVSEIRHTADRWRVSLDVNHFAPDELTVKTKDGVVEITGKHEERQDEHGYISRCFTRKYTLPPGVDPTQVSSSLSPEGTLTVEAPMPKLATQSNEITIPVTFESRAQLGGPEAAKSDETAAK
Sequence of UniProt P50747 (P50747 whole entry, looked up): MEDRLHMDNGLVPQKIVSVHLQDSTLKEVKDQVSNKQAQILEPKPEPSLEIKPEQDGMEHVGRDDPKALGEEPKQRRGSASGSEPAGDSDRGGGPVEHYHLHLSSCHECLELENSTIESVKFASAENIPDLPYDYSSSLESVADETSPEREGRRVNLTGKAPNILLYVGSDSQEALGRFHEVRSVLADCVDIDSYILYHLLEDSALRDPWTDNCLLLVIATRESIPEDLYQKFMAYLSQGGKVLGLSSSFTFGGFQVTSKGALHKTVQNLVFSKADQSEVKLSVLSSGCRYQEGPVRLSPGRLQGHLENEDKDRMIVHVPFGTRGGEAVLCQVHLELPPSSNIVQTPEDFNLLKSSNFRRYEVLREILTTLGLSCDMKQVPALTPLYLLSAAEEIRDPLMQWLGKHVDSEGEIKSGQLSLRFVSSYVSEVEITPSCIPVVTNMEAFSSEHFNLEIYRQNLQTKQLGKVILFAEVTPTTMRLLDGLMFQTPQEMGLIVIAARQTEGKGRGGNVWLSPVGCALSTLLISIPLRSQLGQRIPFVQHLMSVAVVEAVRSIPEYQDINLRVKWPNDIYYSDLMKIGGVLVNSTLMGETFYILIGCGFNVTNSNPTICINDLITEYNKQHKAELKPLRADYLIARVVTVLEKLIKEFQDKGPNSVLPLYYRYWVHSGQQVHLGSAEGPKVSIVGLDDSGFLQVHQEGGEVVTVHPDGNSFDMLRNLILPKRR
Sequence of UniProt Q16891 (Q16891 whole entry, looked up): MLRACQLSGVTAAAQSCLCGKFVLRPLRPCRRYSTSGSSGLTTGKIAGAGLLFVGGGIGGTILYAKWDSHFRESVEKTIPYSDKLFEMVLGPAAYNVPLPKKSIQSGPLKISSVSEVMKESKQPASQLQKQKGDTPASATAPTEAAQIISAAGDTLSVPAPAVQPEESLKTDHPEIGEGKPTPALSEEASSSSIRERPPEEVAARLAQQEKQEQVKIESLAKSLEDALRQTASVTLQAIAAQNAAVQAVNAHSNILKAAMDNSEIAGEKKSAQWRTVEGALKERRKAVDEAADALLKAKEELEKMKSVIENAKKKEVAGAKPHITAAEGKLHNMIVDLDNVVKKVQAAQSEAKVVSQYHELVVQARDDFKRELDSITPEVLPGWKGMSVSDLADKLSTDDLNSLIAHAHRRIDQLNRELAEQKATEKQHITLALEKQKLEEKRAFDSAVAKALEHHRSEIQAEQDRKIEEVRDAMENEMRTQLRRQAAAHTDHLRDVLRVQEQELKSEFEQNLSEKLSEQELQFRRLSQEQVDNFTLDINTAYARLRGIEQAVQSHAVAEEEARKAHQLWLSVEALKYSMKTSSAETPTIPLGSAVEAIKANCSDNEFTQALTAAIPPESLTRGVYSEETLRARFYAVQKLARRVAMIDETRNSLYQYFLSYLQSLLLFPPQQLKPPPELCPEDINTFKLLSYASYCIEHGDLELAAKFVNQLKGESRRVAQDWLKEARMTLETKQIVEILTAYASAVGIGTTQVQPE
Sequence of UniProt O75367 (O75367 whole entry, looked up): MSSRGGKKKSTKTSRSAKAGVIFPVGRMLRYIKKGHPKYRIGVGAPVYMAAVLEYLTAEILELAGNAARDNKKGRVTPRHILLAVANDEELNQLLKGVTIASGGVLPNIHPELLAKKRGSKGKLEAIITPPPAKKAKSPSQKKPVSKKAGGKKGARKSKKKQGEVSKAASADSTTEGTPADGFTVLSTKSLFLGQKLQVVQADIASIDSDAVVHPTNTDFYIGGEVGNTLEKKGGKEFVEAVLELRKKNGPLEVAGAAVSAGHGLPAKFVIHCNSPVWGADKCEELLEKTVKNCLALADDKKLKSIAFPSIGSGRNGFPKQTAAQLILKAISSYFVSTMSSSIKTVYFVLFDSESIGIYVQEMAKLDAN
Sequence of UniProt O60547 (O60547 whole entry, looked up): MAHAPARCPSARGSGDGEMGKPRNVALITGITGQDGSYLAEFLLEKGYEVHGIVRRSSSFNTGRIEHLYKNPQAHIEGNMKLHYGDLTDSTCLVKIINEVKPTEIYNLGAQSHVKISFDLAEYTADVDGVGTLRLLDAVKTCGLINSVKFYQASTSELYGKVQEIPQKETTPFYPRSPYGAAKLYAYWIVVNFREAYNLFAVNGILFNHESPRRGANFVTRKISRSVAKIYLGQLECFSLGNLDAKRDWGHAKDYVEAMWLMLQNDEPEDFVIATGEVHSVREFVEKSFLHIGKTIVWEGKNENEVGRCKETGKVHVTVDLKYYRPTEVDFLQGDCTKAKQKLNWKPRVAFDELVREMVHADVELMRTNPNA
Sequence of UniProt Q16836 (Q16836 whole entry, looked up): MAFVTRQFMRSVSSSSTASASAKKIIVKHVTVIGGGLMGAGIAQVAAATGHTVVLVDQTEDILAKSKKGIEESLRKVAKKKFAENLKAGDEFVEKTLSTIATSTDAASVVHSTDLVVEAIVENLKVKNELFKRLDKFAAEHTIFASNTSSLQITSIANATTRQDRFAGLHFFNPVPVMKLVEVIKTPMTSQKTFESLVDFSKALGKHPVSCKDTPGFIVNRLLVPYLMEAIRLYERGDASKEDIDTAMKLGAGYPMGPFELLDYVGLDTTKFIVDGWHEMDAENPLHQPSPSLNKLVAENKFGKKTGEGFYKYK
Sequence of UniProt Q92759 (Q92759 whole entry, looked up): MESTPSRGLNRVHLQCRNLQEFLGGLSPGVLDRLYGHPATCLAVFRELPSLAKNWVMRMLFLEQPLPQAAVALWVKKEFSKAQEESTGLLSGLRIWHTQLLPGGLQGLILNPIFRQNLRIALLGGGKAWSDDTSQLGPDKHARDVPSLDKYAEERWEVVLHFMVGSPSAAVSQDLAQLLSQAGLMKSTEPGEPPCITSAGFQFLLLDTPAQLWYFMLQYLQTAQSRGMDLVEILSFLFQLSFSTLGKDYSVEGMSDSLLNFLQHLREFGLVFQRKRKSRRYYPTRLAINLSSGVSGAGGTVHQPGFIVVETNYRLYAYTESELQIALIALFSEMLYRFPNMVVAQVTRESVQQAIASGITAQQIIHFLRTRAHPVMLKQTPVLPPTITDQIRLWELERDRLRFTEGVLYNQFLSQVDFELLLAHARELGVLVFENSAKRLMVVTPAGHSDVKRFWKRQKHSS
Sequence of UniProt Q14103 (Q14103 whole entry, looked up): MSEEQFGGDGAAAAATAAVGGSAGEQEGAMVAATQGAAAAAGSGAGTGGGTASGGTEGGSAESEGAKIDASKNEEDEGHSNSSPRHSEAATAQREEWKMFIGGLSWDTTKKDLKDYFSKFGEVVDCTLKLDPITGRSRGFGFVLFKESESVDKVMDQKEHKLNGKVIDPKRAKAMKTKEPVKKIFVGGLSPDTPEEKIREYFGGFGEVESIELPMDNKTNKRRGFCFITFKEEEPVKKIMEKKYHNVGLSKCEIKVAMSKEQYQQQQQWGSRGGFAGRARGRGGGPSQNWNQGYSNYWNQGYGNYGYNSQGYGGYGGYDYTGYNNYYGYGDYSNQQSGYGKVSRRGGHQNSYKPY
Sequence of UniProt Q9H4A5 (Q9H4A5 whole entry, looked up): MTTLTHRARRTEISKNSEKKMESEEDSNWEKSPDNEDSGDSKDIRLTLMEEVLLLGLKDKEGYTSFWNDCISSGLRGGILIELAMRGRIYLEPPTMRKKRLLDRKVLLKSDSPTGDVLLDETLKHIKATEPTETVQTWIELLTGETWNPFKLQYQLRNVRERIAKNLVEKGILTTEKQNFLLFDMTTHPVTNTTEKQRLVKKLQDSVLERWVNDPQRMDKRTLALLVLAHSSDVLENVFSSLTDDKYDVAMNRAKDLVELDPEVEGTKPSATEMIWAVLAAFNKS
Sequence of UniProt P17096 (P17096 whole entry, looked up): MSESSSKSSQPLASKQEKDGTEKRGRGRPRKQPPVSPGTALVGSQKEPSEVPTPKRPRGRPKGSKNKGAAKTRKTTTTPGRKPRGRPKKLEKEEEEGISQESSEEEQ

Target | log2 fold change (vemurafenib) | log2 fold change [1] | log2 fold change (barasertib) | log2 fold change [2] | log2 fold change (volasertib) | log2 fold change [3] | log2 fold change [4] | log2 fold change [5] | log2 fold change (saracatinib) | log2 fold change (sotrastaurin)
INPP4A (UniProt Q96PE3) | -0.03 | 0.011 | 0.382 (active) | -0.017 | -0.034 | 0.031 | 0.021 | 0.015 | -0.025 | -0.008
HMGA1 (UniProt P17096) | 0.023 | -0.011 | -0.05 | 0.051 | 0.02 | -0.04 | -0.323 (active) | 0.131 | -0.001 | 0.012
HADH isoform 2 (UniProt Q16836) | -0.032 | -0.022 | -0.049 | 0.002 | 0.004 | 0.009 | 0.066 | -0.054 | -0.096 | 0.004
GYPA (UniProt P02724) | -0.011 | -0.008 | 0.254 | 0.188 | 0.009 | -0.081 | 0.587 (active) | -0.259 | 0.01 | 0.011
IRF2BPL (UniProt Q9H1B7) | -0.039 | 0.026 | 0.024 | 0.04 | 0.001 | 0.022 | -0.195 | 0.111 | 0.025 | -0.005
HLTF (UniProt Q14527) | -0.008 | -0.044 | 0.077 | -0.002 | -0.043 | 0.028 | -0.024 | 0.073 | 0.004 | 0.017
INF2 (UniProt Q27J81) | 0 | -0.059 | 0.104 | -0.07 | -0.052 | -0.01 | -0.064 | -0.045 | 0.036 | 0.019
ISCA1 isoform 2 (UniProt Q9BUE6) | 0.007 | -0.059 | 0.028 | 0.042 | 0.03 | -0.051 | 0.425 (active) | -0.21 | 0.028 | 0.021
HELQ (UniProt Q8TDG4) | 0.12 | -0.064 | 0.036 | 0.048 | 0.01 | -0.044 | 0.038 | -0.104 | -0.058 | 0.057
HAUS8 (UniProt Q9BT25) | -0.042 | 0.04 | -0.05 | -0.049 | 0.037 | -0.005 | -0.048 | 0.029 | 0.031 | -0.001
HAUS7 isoform 2 (UniProt Q99871) | -0.054 | 0.006 | 0.002 | 0.005 | -0.06 | -0.021 | 0.073 | -0.173 | 0.044 | -0.025
IMMT (UniProt Q16891) | -0.016 | -0.006 | 0.004 | -0.046 | 0.015 | 0.015 | -0.005 | -0.212 (active) | 0.01 | -0.012
GOLPH3L (UniProt Q9H4A5) | 0.068 | 0.025 | 0.033 | -0.055 | -0.023 | 0.048 | -0.034 | -0.08 | 0.046 | -0.092
HLCS (UniProt P50747) | -0.002 | 0.034 | -0.001 | -0.034 | -0.054 | 0.003 | 0.293 (active) | -0.041 | -0.026 | 0.027
GMDS (UniProt O60547) | 0.057 | 0.012 | 0.027 | -0.088 | -0.034 | -0.023 | 0.019 | 0.042 | -0.033 | 0.019
HSPB1 (UniProt P04792) | -0.001 | -0.003 | 0.019 | 0.008 | -0.02 | 0.01 | 0.005 | -0.042 | 0.024 | 0.005
KBTBD2 (UniProt Q8IY47) | -0.035 | 0.006 | 0.022 | -0.018 | 0.013 | -0.181 | -0.166 | 0.06 | 0.031 | -0.03
GTF2H4 (UniProt Q92759) | -0.047 | 0.007 | 0.039 | -0.099 | -0.046 | 0.028 | 0.063 | -0.075 | 0.029 | 0.034
GSE1 (UniProt Q14687) | -0.018 | 0.035 | 0.011 | -0.015 | -0.026 | 0.007 | -0.074 | -0.009 | 0.031 | 0.049
H2AFY (UniProt O75367) | -0.042 | 0.013 | 0.094 | 0.131 | -0.036 | -0.001 | -0.059 | 0.056 | -0.077 | 0.104
HNRNPD isoform 2 (UniProt Q14103) | 0.011 | 0.002 | -0.052 | 0.022 | 0.029 | -0.036 | 0.857 (active) | -0.135 | 0 | -0.08
HAUS3 (UniProt Q68CZ6) | 0.012 | 0.024 | 0.006 | -0.029 | -0.048 | 0.002 | -0.035 | -0.065 | -0.016 | 0.01
GOLGA1 (UniProt Q92805) | 0.081 | 0.086 | 0 | 0.007 | 0.121 | -0.061 | -0.019 | -0.04 | -0.031 | 0.071
